High-throughput results (PubChem)
Sampled rows, rich in hits. Any-hit rate of the full collection: about 1.1%.
TNAP act DEA: activates human TNAP at intermediate phosphate acceptor concentration; activation factor at 20 µM; 64,000 tested, under 10 active; P05186; purified TNAP, CDP-star luminescence, 100 mM DEA, 30 min; active compounds read high; scale: 0 levamisole-inhibited, 1 vehicle-only enzyme; AID 813;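 active = activation factor of at least 2 at 20 µM, relative to controls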
Hsp90 block: displaces geldanamycin probe from tumor Hsp90. P07900. AID 429. NCI-N417 lysate Hsp90, Cy3B-geldanamycin FP displacement. inhibition, % at 30 µM. hit rate 0.35% among 64,000;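 active = inhibition above 50%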;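 also: 0% = tracer plus lysate wells and 100% = tracer alone without lysate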
HePTP inh: blocks human HePTP tyrosine phosphatase | P35236 | inhibition, % at 20 µM | AID 521 | recombinant HePTP phosphatase activity, OD absorbance | hit rate 0.64% among 110,000; in the data active = inhibition above about 50%;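 also: plate controls were vehicle for no effect and reference inhibitor for full effect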
Target sequence (P35236 whole entry, looked up): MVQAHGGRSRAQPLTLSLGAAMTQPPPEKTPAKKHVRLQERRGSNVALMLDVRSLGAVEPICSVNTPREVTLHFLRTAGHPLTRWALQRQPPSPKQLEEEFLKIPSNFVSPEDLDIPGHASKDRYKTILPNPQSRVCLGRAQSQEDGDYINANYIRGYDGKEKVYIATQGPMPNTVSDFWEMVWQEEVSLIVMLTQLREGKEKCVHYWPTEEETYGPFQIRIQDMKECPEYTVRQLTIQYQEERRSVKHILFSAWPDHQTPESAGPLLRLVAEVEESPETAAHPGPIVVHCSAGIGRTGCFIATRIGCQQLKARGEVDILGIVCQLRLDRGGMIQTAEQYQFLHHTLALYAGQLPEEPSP
MT1-MMP txn act: MT1-MMP promoter transcription activation | hit rate 0.16% among 86,000 | activation factor at 10 µM | HT1080 MT1-MMP promoter luciferase reporter, luminescence, overnight; active compounds read high;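 active = activation factor of at least 2 for MT1-MMP transcription at 10 µM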
Ec RNAP inh: blocks E. coli RNA polymerase transcription; hit rate 0.2% among 62,000; fluorescence transcription assay; AID 559; inhibition, %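 (tested at 10 µM)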; P0A8V2; in the data active = inhibition above about 20%;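 also: 0% = enzyme without compound and 100% = no enzyme blank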
HER2 expr 66K: lowers expression of human Her2 kinase. SKBR-3 HER2 protein level, AlphaScreen, 18-24 h; active compounds read low. HER2 level % of control, % at 10 µM. hit rate 0.69% among 65,000. AID 645;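 active = HER2 level under 5% of the carrier-only control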;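 also: 100% = DMSO carrier and 0% = 500 nM PU-H71 HSP90 inhibitor; lower value means stronger loss of Her2 protein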
Starred values were filed as active, the others as inactive; x = not tested or not shown.

SMILES	TNAP act DEA	Hsp90 block	HePTP inh	MT1-MMP txn act	Ec RNAP inh	HER2 expr 66K
Cc1onc(-c2ccccc2)c1C(=O)N1CCN(c2ccc([N+](=O)[O-])cc2)CC1	x	x	11	x	x	x
CCc1ccccc1N1C(=O)C2C(c3ccccc3Cl)OC3(C(=O)c4ccccc4C3=O)C2C1=O (stereo unspecified)	x	x	104*	x	x	x
CCOC(=O)c1sc2nc(NC(=O)c3cccs3)sc2c1C	0.9	63*	4	1.3	6	87
COc1ccc(/C=N/NC(=O)c2cc(-c3ccc4ccccc4c3)n[nH]2)cc1O	x	x	68*	x	x	x
O=C(NCCOc1cccc2ccccc12)Nc1cccc2ccccc12	x	x	1	x	x	x
COc1ccc(-c2nc3ccccc3c(C(=O)Nc3ccc(C)cc3)c2C)cc1	x	x	104*	x	x	x
O=C(CCN1C(=O)/C(=C\c2cccs2)SC1=S)Nc1cccc(C(=O)O)c1	x	x	93*	x	x	x
CCC1=NN2C(=N)/C(=C/c3ccc(-c4ccc(Cl)cc4)o3)C(=O)N=C2S1	x	x	-21	x	x	x
CCN(CC)c1ccc(/C=C2/C(=O)NN(c3ccc(C)cc3)C2=O)c(O)c1	x	x	61*	x	x	x
CCOC(=O)C(C(C)=O)c1c(Br)c(O)c(O)c2c(C(=O)c3ccc(C)cc3)coc12 (stereo unspecified)	0.9	-1	10	1.1	18	-21*
S=C1NC(=S)/C(=C\c2ccc(-c3ccc(Br)cc3)o2)S1	x	x	93*	x	x	x
O=C(Nc1ccc(I)cc1Cl)c1ccc([N+](=O)[O-])cc1	x	x	88*	x	x	x
CCOc1ccc(C(=O)N2CCC(Cc3ccccc3)CC2)cc1OCC	x	x	6	x	x	x
CCCCCCCNc1nc(OC)nc(N2CCCCC2)n1	x	x	-10	x	x	x
N#C/C(=C/c1ccc(N2CCCCCC2)o1)c1ccc(F)cc1	0.8	-1	7	1.3	4	-14*
COc1ccc(-n2c(Cc3cccn3C)nnc2SCC(=O)Nc2nc(C)cs2)cc1	0.9	-2	4	1	0	106
O=C(c1sc2ccccc2c1Cl)N1CCN(Cc2ccccc2)CC1	x	x	103*	x	x	x
COc1ccc(NC(=O)C2=C(C)NC(=O)NC2c2ccc(Br)cc2)cc1 (stereo unspecified)	x	x	-1	x	x	x
COc1ccc(-c2cc(C(F)(F)F)nc(S(C)(=O)=O)n2)cc1	x	x	x	1	x	x
COc1ccc(CCNC(=O)CCc2ccccc2)cc1	x	x	2	x	x	x
COc1cc(/C=C2\SC(=Nc3ccc(C)c(Cl)c3)NC2=O)ccc1O	x	x	13	x	x	x
O=C(Oc1ccc([N+](=O)[O-])cc1)c1ccc(Cl)c(S(=O)(=O)N2CCOCC2)c1	x	x	2	x	x	x
Cc1ccc(C)c(OCC(=O)N/N=C/c2ccc(OC(=O)c3ccc4c(c3)OCO4)cc2)c1	x	x	22	x	x	x
COc1cc(/C=C2\C(=O)N(c3cccc(C(=O)O)c3)N=C2C)cc(I)c1O	x	x	6	x	x	x
Cn1c2ccc(Cl)cc2c2cc(C(=O)C(F)(F)F)ccc21	x	x	2	x	x	x
SMILES	TNAP act DEA	Hsp90 block	HePTP inh	MT1-MMP txn act	Ec RNAP inh	HER2 expr 66K
CCOC(=O)Nc1ccc2c(c1)OCO2	x	x	x	1.4	x	x
COc1ccc(C(=O)NCCSCc2ccccc2Cl)cc1	x	x	2	x	x	x
[O-][N+]1=c2ccc(Nc3ccccc3)cc2=NC12CCCCC2	0.7	46	3	0.6	3	-17*
COc1ccc(CNC(=O)COc2ccc(S(=O)(=O)NC(C)C)cc2)cc1	0.9	-10	6	1.2	11	116
O=C(Oc1ccc2c(c1)OCO2)c1cc2c(s1)CCC2	0.9	0	22	1.2	11	-7.5*
CCOC(=O)/C=C/S(=O)(=O)c1ccc(NC(C)=O)cc1	1.1	0	-6	1.2	5	-22*
CC(C)(C)c1ccc(CSc2nc3ccccc3c(=O)[nH]2)cc1	x	x	69*	x	x	x
O=C1NC(=S)S/C1=C/c1cc(I)c(O)c(I)c1	x	x	101*	x	x	x
Cc1cccc(NC(=O)c2ccccc2NC(=O)/C=C\c2ccco2)c1C	x	x	6	x	x	x
Cc1ccc(N=Cc2c(O)c([N+](=O)[O-])cc3oc4c(c23)CCCC4)cc1C	x	x	3	x	x	x
CCOc1ccc2c(c1)nc(C)n2CC	x	x	6	x	x	x
Cc1c(C(=O)NCCN2CCOCC2)oc2ccc(S(=O)(=O)N3CCCCCC3)cc12	0.9	x	0	1	7	-22*
O=C(Nc1ccon1)c1cc(-c2ccccc2)nc2ccccc12	0.9	-11	4	1.1	21*	93
O=C(OC1CCc2ccccc2C1=O)c1ccccc1O (stereo unspecified)	0.8	72*	-1	1.5	2	94
